# Experimental data from the supplement of paper PMC6607015.
# Structures can show the parent of a compound that is named as a salt.
# Test system: A431
# Test: filipin (cholesterol) integrated intensity within LBPA endosomes, Z-score; higher = more cholesterol in LBPA endosomes
# Settings: compound concentration in added solution (µM; 5 µl added to 20 µl cells): 10; 18 h
# How it was run: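 HeLa MZ or A431 cells (3,500/well in 20 µl) were seeded onto 5 µl of 10 µM compound solution in duplicate 384-well imaging plates, incubated 18 h, then fixed in 4% PFA. Cells were stained with 6C4 anti-LBPA antibody, filipin, propidium iodide and CellTracker green, and four 20× images were taken per well. MetaXpress segmentation gave per-cell integrated LBPA or filipin intensity, either whole-cell or within LBPA endosomes. Values are Z-scores normalised in AcuityXpress.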
row,SMILES,filipin (z-score)
1,C[N+]1(C)[C@@H]2CC[C@H]1C[C@@H](OC(=O)C(CO)c1ccccc1)C2 (stereo not given in full) [Methylatropine nitrate],-0.375
2,COc1ccc(C(=O)N2CCCC2=O)cc1 [Aniracetam],-0.562
3,CC(C)c1c(CN(C)C(C)Cc2ccccc2)n(C)n(-c2ccccc2)c1=O (stereo not given) [Famprofazone],-0.4
4,"CC(=O)OCC1=C(C(=O)O)N2C(=O)[C@@H](N)[C@H]2SC1 [Cephalosporanic acid, 7-amino]",-0.581
5,O=P1(N(CCCl)CCCl)NCCCO1 (stereo not given) [Cyclophosphamide],-0.311
6,C#CCN(C)[C@H](C)Cc1ccccc1 [Selegiline hydrochloride],-0.535
7,CC(=O)[C@H]1CC[C@H]2[C@@H]3CC[C@H]4C[C@H](O)CC[C@]4(C)[C@H]3C(=O)C[C@]12C [Alfaxalone],0.378
8,Cc1cc(C(C#N)c2ccc(Cl)cc2)c(Cl)cc1NC(=O)c1cc(I)cc(I)c1O (stereo not given) [Closantel],-0.512
9,C[C@]12C[C@H]3S[C@H]3C[C@@H]1CC[C@@H]1[C@@H]2CC[C@]2(C)[C@@H](O)CC[C@@H]12 [Epitiostanol],-0.364
10,C=CCC1(CC(C)C)C(=O)NC(=O)NC1=O [Butalbital],-0.55
11,O=C([O-])c1ccccc1-c1c2cc(Br)c(=O)cc-2oc2[c]([Hg+])c([O-])c(Br)cc12.[Na+].[Na+].[OH-] [Merbromin],-0.525
12,C#C[C@]1(O)CC[C@H]2[C@@H]3CCC4=CC(=O)CCC4=C3C=C[C@@]21CC [Gestrinone],-0.436
13,CNC(C)(C)Cc1ccccc1 [Mephentermine hemisulfate],-0.471
14,C1CCc2nnnn2CC1 [Pentylenetetrazole],-0.452
15,Clc1ccc(C(OCCN2CCCCC2)c2ccccc2)cc1 (stereo not given) [Cloperastine hydrochloride],2.83
16,CN1[C@@H]2C[C@@H](OC(=O)[C@H](CO)c3ccccc3)C[C@H]1[C@@H]1O[C@@H]12 [Scopolamine hydrochloride],-0.45
17,CC(Cc1ccc(O)cc1)NCC(O)c1cc(O)cc(O)c1 (stereo not given) [Fenoterol hydrobromide],-0.574
18,COc1ccc2c(c1)[C@]13CCCC[C@@H]1[C@H](C2)N(C)CC3 [Dextromethorphan hydrobromide monohydrate],-0.149

row,SMILES,filipin (z-score)
1,CN1[C@@H]2CC[C@H]1C[C@@H](OC(=O)C(CO)c1ccccc1)C2 (stereo not given in full) [Atropine sulfate monohydrate],-0.5
2,CC(=O)O[C@H]1CC[C@@]2(C)C(=CC[C@@H]3[C@@H]2CC[C@]2(C)C(=O)CC[C@@H]32)C1 [Dehydroisoandosterone 3-acetate],-0.136
3,O=c1[nH]oc2c1CCNC2 [THIP Hydrochloride],-0.413
4,O=C(CCCN1CCC(n2c(=O)[nH]c3ccccc32)CC1)c1ccc(F)cc1 [Benperidol],2.28
5,CC1OC(OC2/C=C/C=C/C=C/C=C/CC/C=C/C=C/[C@H](C)[C@@H](O)[C@@H](C)[C@H](C)OC(=O)CC(O)CC(O)CC(O)CCC(O)C(O)C[C@]3(O)CC(O)C(C(=O)O)C(C2)O3)C(O)C(N)C1O (stereo not given in full) [Nystatine],-0.136
6,CCNC1(c2cccs2)CCCCC1=O (stereo not given) [Tiletamine hydrochloride],-0.475
7,C=C(C)[C@@H]1[C@H]2OC(=O)[C@@H]1[C@]1(O)C[C@H]3O[C@]34C(=O)O[C@H]2[C@]14C [Picrotoxinin],-0.448
8,CC(C)C[C@H]1C(=O)N2CCC[C@H]2[C@]2(O)O[C@](NC(=O)[C@@H]3C=C4c5cccc6[nH]c(Br)c(c56)C[C@H]4N(C)C3)(C(C)C)C(=O)N12 [Bromocryptine mesylate],0.487
9,CCC1(C)CC(=O)NC(=O)C1 [Bemegride],-0.547
10,C[C@]12CC[C@H](O)C[C@@H]1CC[C@@H]1[C@@H]2CC[C@]2(C)C(=O)CC[C@@H]12 [Epiandrosterone],2.15
11,N[C@@H]1C[C@H]1c1ccccc1 [Tranylcypromine hydrochloride],-0.48
12,CCCCCC[C@H]1C(=O)O[C@H](C)[C@H](NC(=O)c2cccc(NC=O)c2O)C(=O)O[C@@H](C)[C@@H]1OC(=O)CC(C)C [Antimycin A],-0.854
13,CC(C)CC(N(C)C)C1(c2ccc(Cl)cc2)CCC1 (stereo not given) [Sibutramine HCl],-0.534
14,CCC(C)C1O[C@]2(C=C[C@@H]1C)C[C@@H]1CC(C/C=C(\C)[C@@H](OC3C[C@H](OC)[C@@H](OC4C[C@H](OC)[C@@H](O)[C@H](C)O4)[C@H](C)O3)[C@@H](C)/C=C/C=C3\COC4[C@H](O)C(C)=CC(C(=O)O1)[C@]34O)O2 (stereo not given in full) [Avermectin B1a],-0.285
15,CCCC(C)(COC(N)=O)COC(=O)NC(C)C (stereo not given) [Carisoprodol],-0.607
16,CO[C@]12C[C@@H](COC(=O)c3cncc(Br)c3)CN(C)[C@@H]1Cc1cn(C)c3cccc2c13 [Nicergoline],3.09
17,NC(=O)C[S+]([O-])C(c1ccccc1)c1ccccc1 (stereo not given) [Modafinil],-0.532
